PubChem BioAssay
For some assays here: Entries with a potency or affinity are not part of this list. Activity calls are given as the source filed them. Unless noted, how the calls were made is not given here.

How the values were obtained:
[1] = antimalarial activity against Dd2 strain (AID 2302;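 active means growth inhibition above 50% at the single 2 µM test dose, taken to imply half-maximal potency below 2 µM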;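 further: 0% = DMSO untreated growth and 100% = chloroquine plus artemisinin killed control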); details: P. falciparum Dd2 in RBCs, LDH growth readout, 72 h; at 2 µM; stronger effect = higher value
[2] = human hepatoma cell viability loss – ATP luminescence, cytotoxicity control for P. falciparum antimalarial project, primary screen (AID 2303;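 active means inhibition above 50%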;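 further: 0% = DMSO wells and 100% = digitonin-killed cells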); details: HepG2 viability, 24-48 h, at 10 µM, stronger effect = higher value
[3] = target: L-lactate dehydrogenase (Plasmodium falciparum (isolate CDC / Honduras)) (UniProt Q27743); test: PfLDH activity inhibition – cell lysate, 3D7 strain, counter-screen for P. falciparum growth inhibition project (AID 2304);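 further: 0% = vehicle and 100% = reference inhibitor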; details: P. falciparum 3D7 crude extract, LDH APAD/NBT absorbance; at 2 µM; stronger effect = higher value
L-lactate dehydrogenase (Plasmodium falciparum (isolate CDC / Honduras)), sequence (Q27743 whole entry, looked up): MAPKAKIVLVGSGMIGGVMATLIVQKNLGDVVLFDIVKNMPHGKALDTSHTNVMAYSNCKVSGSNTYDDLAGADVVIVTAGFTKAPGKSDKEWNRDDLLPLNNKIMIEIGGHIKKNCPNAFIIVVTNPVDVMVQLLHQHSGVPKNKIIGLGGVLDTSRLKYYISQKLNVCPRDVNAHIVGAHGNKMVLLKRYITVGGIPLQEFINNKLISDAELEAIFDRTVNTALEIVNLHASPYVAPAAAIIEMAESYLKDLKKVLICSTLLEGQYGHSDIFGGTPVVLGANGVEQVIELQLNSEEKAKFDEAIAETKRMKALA

[4] = inhibition of 3D7 malaria parasite growth – strain 3D7 (AID 2306);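 further: 0% = DMSO wells and 100% = chloroquine plus artemisinin control wells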; details: P. falciparum 3D7 erythrocytic growth, LDH absorbance, 72 h; at 2 µM; stronger effect = higher value
[5] = target: Calcium-dependent protein kinase 1 (Plasmodium falciparum (isolate 3D7)) (UniProt P62344); test: PfCDPK1 kinase inhibitors, biochemical, TCAMS library (AID 1159585; cut-off not given, nearly all actives have IC50 up to about 0.98 µM;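 further: inhibitors leave more ATP so luminescence rises with inhibition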); details: recombinant PfCDPK1, Kinase-Glo ATP depletion luminescence
Calcium-dependent protein kinase 1 (Plasmodium falciparum (isolate 3D7)), sequence (P62344 whole entry, looked up): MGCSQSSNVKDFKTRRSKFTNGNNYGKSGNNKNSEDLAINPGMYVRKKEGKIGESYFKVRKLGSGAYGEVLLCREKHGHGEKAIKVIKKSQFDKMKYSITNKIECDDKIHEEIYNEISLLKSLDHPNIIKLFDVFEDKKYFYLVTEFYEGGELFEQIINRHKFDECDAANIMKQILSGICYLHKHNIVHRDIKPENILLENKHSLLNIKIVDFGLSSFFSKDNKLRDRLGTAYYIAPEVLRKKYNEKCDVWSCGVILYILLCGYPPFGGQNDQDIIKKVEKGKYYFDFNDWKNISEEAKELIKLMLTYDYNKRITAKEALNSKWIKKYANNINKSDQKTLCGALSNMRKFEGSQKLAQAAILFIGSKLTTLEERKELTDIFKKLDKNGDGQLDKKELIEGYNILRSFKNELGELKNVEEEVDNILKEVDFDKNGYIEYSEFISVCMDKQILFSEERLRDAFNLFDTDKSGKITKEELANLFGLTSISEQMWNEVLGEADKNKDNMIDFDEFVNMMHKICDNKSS

[6] = target: Plasmodium falciparum protein kinase 6 (PK6, PF3D7_1337100) (UniProt Q8IDW1); test: PfPK6 kinase inhibitors, biochemical, TCAMS library (AID 1159586); details: recombinant PfPK6, Kinase-Glo ATP depletion luminescence
Plasmodium falciparum protein kinase 6 (PK6, PF3D7_1337100), sequence (Q8IDW1 1-305): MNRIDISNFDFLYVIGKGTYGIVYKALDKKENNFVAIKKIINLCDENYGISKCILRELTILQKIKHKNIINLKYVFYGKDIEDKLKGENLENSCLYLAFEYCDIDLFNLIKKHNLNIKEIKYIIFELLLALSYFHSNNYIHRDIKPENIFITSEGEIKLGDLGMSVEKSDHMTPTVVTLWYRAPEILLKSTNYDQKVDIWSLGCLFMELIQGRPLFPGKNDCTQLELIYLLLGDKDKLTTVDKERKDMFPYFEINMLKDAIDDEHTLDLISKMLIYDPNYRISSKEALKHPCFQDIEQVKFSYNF

[7] = target: Protein kinase 7 (PK7), Plasmodium falciparum 3D7 (PF3D7_0213400) (UniProt Q7YTF7); test: inhibition of Plasmodium PK7 catalytic activity – biochemical, TCAMS antimalarial set, Kinase-Glo luminescence (AID 1159587); details: recombinant PfPK7, Kinase-Glo ATP depletion luminescence
Protein kinase 7 (PK7), Plasmodium falciparum 3D7 (PF3D7_0213400), sequence (Q7YTF7 1-343): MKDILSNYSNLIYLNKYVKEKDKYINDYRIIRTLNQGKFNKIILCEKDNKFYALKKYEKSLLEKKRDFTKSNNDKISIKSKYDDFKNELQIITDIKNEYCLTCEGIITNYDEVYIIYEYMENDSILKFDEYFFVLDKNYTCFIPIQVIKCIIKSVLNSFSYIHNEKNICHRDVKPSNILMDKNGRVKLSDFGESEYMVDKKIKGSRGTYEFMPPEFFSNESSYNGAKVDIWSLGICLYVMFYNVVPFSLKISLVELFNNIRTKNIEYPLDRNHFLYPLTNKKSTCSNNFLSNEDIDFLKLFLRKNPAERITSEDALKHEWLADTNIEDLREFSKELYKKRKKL

[8] = target: Calcium-dependent protein kinase 4 (Plasmodium falciparum (isolate 3D7)) (UniProt Q8IBS5); test: PfCDPK4 kinase inhibitors, biochemical, TCAMS library (AID 1159588; cut-off not given, nearly all actives have IC50 up to about 0.91 µM); details: recombinant PfCDPK4, Kinase-Glo ATP depletion luminescence
Calcium-dependent protein kinase 4 (Plasmodium falciparum (isolate 3D7)), sequence (Q8IBS5 whole entry, looked up): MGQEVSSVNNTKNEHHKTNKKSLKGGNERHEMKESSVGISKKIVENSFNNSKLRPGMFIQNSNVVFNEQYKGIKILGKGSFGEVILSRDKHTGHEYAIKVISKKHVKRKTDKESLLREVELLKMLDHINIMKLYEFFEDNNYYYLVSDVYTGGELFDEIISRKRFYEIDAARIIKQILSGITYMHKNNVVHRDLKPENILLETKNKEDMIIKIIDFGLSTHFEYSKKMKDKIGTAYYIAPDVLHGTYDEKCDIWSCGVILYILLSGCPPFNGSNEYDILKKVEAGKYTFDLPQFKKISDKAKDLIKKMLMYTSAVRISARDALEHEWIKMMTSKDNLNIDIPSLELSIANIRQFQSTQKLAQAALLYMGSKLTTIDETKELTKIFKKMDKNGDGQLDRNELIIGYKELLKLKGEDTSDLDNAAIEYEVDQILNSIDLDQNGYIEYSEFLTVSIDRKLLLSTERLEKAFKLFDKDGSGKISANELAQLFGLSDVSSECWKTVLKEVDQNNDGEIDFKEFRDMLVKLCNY

CC(C)CCN1C(=O)C(NC(=O)Oc2ccccc2)C(=O)N(CC23CC4CC(CC(C4)C2)C3)c2ccccc21 (stereo not given)
inactive: growth inhibition [1] 4% | inhibition [2] 3% | inhibition [3] 0% | outcome [5] | outcome [6] | outcome [7] | outcome [8]
active: growth inhibition [4] 95%

CCN(CC)CCN1C(=O)c2oc3ccc(Cl)cc3c(=O)c2C1c1ccc(SC)cc1 (stereo not given)
active: growth inhibition [4] 98%
inactive: growth inhibition [1] 6% | inhibition [2] -5% | inhibition [3] -6% | outcome [5] | outcome [6] | outcome [7] | outcome [8]

O=C(NC1CCN(Cc2ccccc2)CC1)c1cccc(-c2nc3ccc(Cl)cc3[nH]2)c1
inactive: growth inhibition [1] -1% | inhibition [2] 6% | inhibition [3] -3% | outcome [5] | outcome [6] | outcome [7] | outcome [8]
active: growth inhibition [4] 98%

COc1ccccc1N1CCN(Cc2c(NC(C)=O)sc(C)c2C)CC1
active: growth inhibition [1] 80% | growth inhibition [4] 95%
inactive: inhibition [2] 9% | inhibition [3] 3% | outcome [5] | outcome [6] | outcome [7] | outcome [8]

COc1ccc(Nc2nccc(N3CCC(NC(=O)Nc4cccc(C(C)=O)c4)C3)n2)cc1 (stereo not given)
active: growth inhibition [1] 79% | growth inhibition [4] 98%
inactive: inhibition [2] 29% | inhibition [3] -11% | outcome [5] | outcome [6] | outcome [7] | outcome [8]

Cc1ccccc1C1CCN(c2ccc(C(=O)Nc3ccc(F)cc3)cn2)CC1
active: growth inhibition [1] 96% | growth inhibition [4] 96%
inactive: inhibition [2] 45% | inhibition [3] -1% | outcome [5] | outcome [6] | outcome [7] | outcome [8]

Cc1ccc(-c2ccn(Cc3cccc(OCc4ccccc4)c3)n2)cn1 (tested in a mixture with another compound)
active: growth inhibition [1] 64% | growth inhibition [4] 82%
inactive: inhibition [2] -4% | inhibition [3] 0% | outcome [5] | outcome [6] | outcome [7] | outcome [8]

CC(C)Sc1ccc(Cl)cc1CON1C(N)=NC(N)=NC1(C)C
active: growth inhibition [1] 90% | inhibition [2] 66% | growth inhibition [4] 93%
inactive: inhibition [3] 6% | outcome [5] | outcome [6] | outcome [7] | outcome [8]

OC(CNc1cccc(Cl)c1)Cn1c2ccc(Cl)cc2c2cc(Cl)ccc21 (stereo not given)
inactive: growth inhibition [1] 33% | inhibition [2] 8% | inhibition [3] 6% | outcome [5] | outcome [6] | outcome [7] | outcome [8]
active: growth inhibition [4] 95%

O=S(=O)(Nc1ccc2nccc(N3CCNCC3)c2c1)c1ccc2oc3ccccc3c2c1
active: growth inhibition [4] 101%
inactive: growth inhibition [1] 2% | inhibition [2] 16% | inhibition [3] -5% | outcome [5] | outcome [6] | outcome [7] | outcome [8]

N=c1n(Cc2ccccc2)c2ccccc2n1CC(O)c1ccc(Cl)c(Cl)c1 (stereo not given)
inactive: inhibition [2] 40% | inhibition [3] 4% | outcome [5] | outcome [6] | outcome [7] | outcome [8]
active: growth inhibition [1] 98% | growth inhibition [4] 95%

Cc1noc(C)c1S(=O)(=O)N(C)Cc1ccc(-c2ccc(Cl)cc2)o1
active: growth inhibition [1] 100% | growth inhibition [4] 100%
inactive: inhibition [2] 10% | inhibition [3] -3% | outcome [5] | outcome [6] | outcome [7] | outcome [8]

COc1ccc(C2CCN(CCCCNC(=O)c3ccc(NC(=O)c4ccc(Cl)cc4)cc3)CC2)c(OC)c1
inactive: inhibition [2] 32% | inhibition [3] 0% | outcome [5] | outcome [6] | outcome [7] | outcome [8]
active: growth inhibition [1] 95% | growth inhibition [4] 101%

CN(C)CCCOc1ccc(CNCC(C)(C)c2nc(-c3ccc(Cl)c(O)c3)c(-c3ccncc3)[nH]2)cc1
active: growth inhibition [1] 58% | inhibition [2] 64% | growth inhibition [4] 102%
inactive: inhibition [3] -2% | outcome [5] | outcome [6] | outcome [7] | outcome [8]

Cc1cccc(CN2CCCN(Cc3ccc(C(=O)Nc4ccc(C)c(F)c4)cc3)CC2)c1
inactive: growth inhibition [1] 3% | inhibition [2] 47% | inhibition [3] -4% | outcome [5] | outcome [6] | outcome [7] | outcome [8]
active: growth inhibition [4] 85%

COc1cc(-c2cnc(N)c(-c3nc4ccccc4[nH]3)c2)cc(OC)c1OC
active: growth inhibition [1] 57% | inhibition [2] 59% | growth inhibition [4] 101%
inactive: inhibition [3] 7% | outcome [5] | outcome [6] | outcome [7] | outcome [8]

Cc1[nH]c2c(C)cccc2c1C1CCN(CCC2CCN(C(=O)/C=C/c3ccc(Cl)c(Cl)c3)CC2)CC1
active: growth inhibition [1] 79% | inhibition [2] 67% | growth inhibition [4] 100%
inactive: inhibition [3] -1% | outcome [5] | outcome [6] | outcome [7] | outcome [8]

O=C(NC1CCN(Cc2ccccc2)CC1)c1ccc(-c2nc3cc(Cl)c(Cl)cc3[nH]2)c(F)c1
active: growth inhibition [1] 83% | growth inhibition [4] 101%
inactive: inhibition [2] 4% | inhibition [3] -2% | outcome [5] | outcome [6] | outcome [7] | outcome [8]

CCOC(=O)C1=C(C)N=c2sc(=Cc3cc(Cl)ccc3O)c(=O)n2C1c1ccc2c(c1)OCO2 (stereo not given)
active: growth inhibition [1] 91% | growth inhibition [4] 96%
inactive: inhibition [2] -2% | inhibition [3] -1% | outcome [5] | outcome [6] | outcome [7] | outcome [8]

COc1ccc(NC(=O)c2ccc(-c3nc(-c4cccc(C(F)(F)F)c4)cs3)cc2)cc1N1CCN(C)CC1
inactive: inhibition [2] 29% | inhibition [3] 6% | outcome [5] | outcome [6] | outcome [7] | outcome [8]
active: growth inhibition [1] 59% | growth inhibition [4] 98%

CCNc1cc(C(=O)N[C@@H](Cc2ccccc2)[C@H](O)CNC23CCC(CC2)CC3)cc(N2CCCCS2(=O)=O)c1
active: growth inhibition [1] 98% | growth inhibition [4] 99%
inactive: inhibition [2] 10% | inhibition [3] 4% | outcome [5] | outcome [6] | outcome [7] | outcome [8]

CCCCN(CCCC)CCNC(=O)c1cccc(NC(=O)N2CCc3cc(SC)c(C(F)(F)F)cc32)c1
active: growth inhibition [4] 96%
inactive: growth inhibition [1] 32% | inhibition [2] 15% | inhibition [3] -1% | outcome [5] | outcome [6] | outcome [7] | outcome [8]

COc1ccc2ncc(Cl)c(CCN3CCC(NCc4ccc5c(n4)NC(=O)CO5)CC3)c2c1
active: growth inhibition [4] 92%
inactive: growth inhibition [1] 26% | inhibition [2] 25% | inhibition [3] -1% | outcome [5] | outcome [6] | outcome [7] | outcome [8]

CN1CCCN(Cc2ccc(-c3cccc(NC(=O)c4ccc(Cl)cc4)c3)cc2)CC1
active: growth inhibition [1] 50% | growth inhibition [4] 98%
inactive: inhibition [2] 34% | inhibition [3] -4% | outcome [5] | outcome [6] | outcome [7] | outcome [8]

CCOc1cc(C(=O)N[C@@H](Cc2ccccc2)[C@H](O)CNC(C)(C)c2cccc(OC)c2)cc(N2CCCS2(=O)=O)c1
active: growth inhibition [1] 99% | growth inhibition [4] 99%
inactive: inhibition [2] -5% | inhibition [3] -3% | outcome [5] | outcome [6] | outcome [7] | outcome [8]

Cc1ccc(C)c(NC(=O)NCCNc2ccnc(Nc3ccc(F)cc3)n2)c1
inactive: growth inhibition [1] 5% | inhibition [2] 21% | inhibition [3] 6% | outcome [5] | outcome [6] | outcome [7] | outcome [8]
active: growth inhibition [4] 97%

COc1ccc(-c2nc(NC(=O)Cc3coc4cc(OC)ccc34)sc2C)cc1
inactive: inhibition [2] 9% | inhibition [3] -2% | outcome [5] | outcome [6] | outcome [7] | outcome [8]
active: growth inhibition [1] 77% | growth inhibition [4] 100%

COc1ccc(NC(=O)c2ccc(-c3ccc(-c4cccnc4)cc3)c(C)c2)cc1OCCN(C)C
active: growth inhibition [1] 73% | growth inhibition [4] 99%
inactive: inhibition [2] 24% | inhibition [3] 0% | outcome [5] | outcome [6] | outcome [7] | outcome [8]

NC(=O)c1sc(-n2cnc3ccc(OCC4CCNCC4)cc32)cc1OCc1ccccc1C(F)(F)F
active: growth inhibition [1] 62% | growth inhibition [4] 101%
inactive: inhibition [2] 18% | inhibition [3] -6% | outcome [5] | outcome [6] | outcome [7] | outcome [8]

Cc1noc(-c2ccc(N3CCC(C(=O)N4CCN(C(C)C)CC4)CC3)cc2)n1
inactive: growth inhibition [1] -2% | inhibition [2] -12% | inhibition [3] -5% | outcome [5] | outcome [6] | outcome [7] | outcome [8]
active: growth inhibition [4] 95%

CNC(=C[N+](=O)[O-])NCCSCc1cc(C)c(CN(C)C)s1
active: growth inhibition [1] 96% | growth inhibition [4] 98%
inactive: inhibition [2] 48% | inhibition [3] -1% | outcome [5] | outcome [6] | outcome [7] | outcome [8]

CN(C)c1ccc(-c2nc3ccc(N)cc3[nH]2)cc1
active: growth inhibition [1] 97% | growth inhibition [4] 102%
inactive: inhibition [2] 1% | inhibition [3] -1% | outcome [5] | outcome [6] | outcome [7] | outcome [8]

Cc1csc(NC(=O)c2cn(-c3ccccc3)nc2-c2cccs2)n1
inactive: growth inhibition [1] 12% | inhibition [2] -1% | inhibition [3] 4% | outcome [5] | outcome [6] | outcome [7] | outcome [8]
active: growth inhibition [4] 95%

COc1ccc2nccc([C@@H](O)CN3CCC(NC(=O)C(c4cc5ccccc5o4)N4CCN(c5ccccc5OC)CC4)CC3)c2c1 (stereo not given in full)
active: growth inhibition [1] 83% | growth inhibition [4] 99%
inactive: inhibition [2] 14% | inhibition [3] -5% | outcome [5] | outcome [6] | outcome [7] | outcome [8]

Cc1ccccc1C1CCN(C2CCC(NC(=O)c3ccc(-c4cc(C(F)(F)F)nn4C)s3)CC2)CC1 (stereo not given)
inactive: inhibition [2] 42% | inhibition [3] -2% | outcome [5] | outcome [6] | outcome [7] | outcome [8]
active: growth inhibition [1] 68% | growth inhibition [4] 98%

Cc1nc(C)c(CC(=O)Nc2ccc(-c3cccc(-c4nc5ccc(C(F)(F)F)cc5[nH]4)c3)cc2)s1
inactive: growth inhibition [1] 4% | inhibition [3] 1% | outcome [5] | outcome [6] | outcome [7] | outcome [8]
active: inhibition [2] 67% | growth inhibition [4] 86%

OC(CNc1ccnc(Nc2ccc(Cl)cc2)n1)c1ccccc1C(F)(F)F (stereo not given)
active: growth inhibition [4] 98%
inactive: growth inhibition [1] 28% | inhibition [2] 22% | inhibition [3] 0% | outcome [5] | outcome [6] | outcome [7] | outcome [8]

CCN1CCc2nc3ccccc3c(C(=O)Nc3ccc(C#N)cc3)c2C1
inactive: inhibition [2] 24% | inhibition [3] -1% | outcome [5] | outcome [6] | outcome [7] | outcome [8]
active: growth inhibition [1] 72% | growth inhibition [4] 99%

O=C(/C=C/c1ccc(Cl)c(Cl)c1)NCCCCCN1CCC(NC(=O)Nc2ccc(Cl)cc2Cl)CC1
active: inhibition [2] 96% | growth inhibition [4] 91%
inactive: growth inhibition [1] 33% | inhibition [3] -2% | outcome [5] | outcome [6] | outcome [7] | outcome [8]

NCC1CCCN1Cc1ccc(-c2ccc(-c3nc4ccccc4[nH]3)s2)cc1 (stereo not given)
active: growth inhibition [1] 97% | growth inhibition [4] 98%
inactive: inhibition [2] 17% | inhibition [3] -6% | outcome [5] | outcome [6] | outcome [7] | outcome [8]
